{"source": "PubChem BioAssay", "key": {"[1]": {"test_system": "Aerobactin synthetase IucA (Klebsiella pneumoniae)", "experiment": "IucA aerobactin synthetase inhibitors, biochemical, Tocris library, absorbance (AID 1345561; call rule not given here;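 further: 100% = enzyme without compound and 0% = no enzyme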)", "conditions": "purified IucA enzyme assay, absorbance (OD) read-out; stronger effect = lower value;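 tested at 8 µM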"}, "[2]": {"experiment": "sensitizers of A549 cells to miR-34 induction, primary screen, imaging, A549 dox-inducible miR-34, nuclei and caspase counts (AID 1347080)", "conditions": "A549 miR-34 inducible, Hoechst nuclei count, 48 h"}, "[3]": {"experiment": "viability rescue of complex I mutant cybrids, primary screen, cell-based, galactose medium, ATP luminescence (AID 1645843;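 active means z-score of at least 1.8 in each of two replicates, scored against plate mean and spread of sample wells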;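 further: positive z means more ATP and so rescue of galactose-driven cybrid death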)", "conditions": "complex I mutant cybrid cells, 72 h, stronger effect = higher value"}, "[4]": {"conditions": "stronger effect = lower value, cell number ratio, induced over uninduced"}, "[5]": {"conditions": "measured here: relative caspase fold change +Dox/-Dox"}, "[6]": {"conditions": "measured here: total cells with miR-34 induction, stronger effect = lower value"}, "[7]": {"conditions": "measured here: total cells without miR-34 induction"}}, "note": "Where “and” joins values, the source holds several entries; their conditions need not be identical. Identical values can stand only once. Calls of active or inactive are those of the source.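 How the source made its calls, unless noted: active means compounds whose cell count with miR-34 switched on is under 0.7 times the count with it off; inactive means the rest.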", "data": [{"compound": "NC(=O)CCCCn1ccc(NC(N)=NCC(F)(F)F)n1", "values": [{"measurement": "remaining activity", "setting": "[1]", "result": "98.2% (inactive)"}, {"measurement": "fold change", "setting": "[2]; [4]", "result": "0.945 (inactive)"}, {"measurement": "fold change", "setting": "[2]; [5]", "result": 0.965}, {"measurement": "cell count", "setting": "[2]; [6]", "result": 8750}, {"measurement": "cell count", "setting": "[2]; [7]", "result": 9250}, {"measurement": "z-score", "setting": "[3]", "result": "1.19 (inactive)"}]}, {"compound": "c1ccc(C2NNCC2c2ccnc3ccccc23)nc1", "note": "(centres undefined)", "values": [{"measurement": "remaining activity", "setting": "[1]", "result": "101% (inactive)"}, {"measurement": "fold change", "setting": "[2]; [4]", "result": "0.908 (inactive)"}, {"measurement": "fold change", "setting": "[2]; [5]", "result": 1.57}, {"measurement": "cell count", "setting": "[2]; [6]", "result": 8690}, {"measurement": "cell count", "setting": "[2]; [7]", "result": 9570}, {"measurement": "z-score", "setting": "[3]", "result": "-0.15 (inactive)"}]}, {"compound": "CN(N=O)C(=O)N[C@H]1C(O)O[C@H](CO)[C@@H](O)[C@@H]1O", "note": "(some centres undefined)", "values": [{"measurement": "remaining activity", "setting": "[1]", "result": "111% (inactive)"}, {"measurement": "fold change", "setting": "[2]; [4]", "result": "0.958 (inactive)"}, {"measurement": "fold change", "setting": "[2]; [5]", "result": 0.621}, {"measurement": "cell count", "setting": "[2]; [6]", "result": 8770}, {"measurement": "cell count", "setting": "[2]; [7]", "result": 9160}, {"measurement": "z-score", "setting": "[3]", "result": "-0.2 (inactive)"}]}, {"compound": "Cc1ccccc1N=Nc1ccc(NC(=O)c2ccnn2C)c(C)c1", "values": [{"measurement": "remaining activity", "setting": "[1]", "result": "109% (inactive)"}, {"measurement": "fold change", "setting": "[2]; [4]", "result": "0.919 (inactive)"}, {"measurement": "fold change", "setting": "[2]; [5]", "result": 0.67}, {"measurement": "cell count", "setting": "[2]; [6]", "result": 5460}, {"measurement": "cell count", "setting": "[2]; [7]", "result": 5950}, {"measurement": "z-score", "setting": "[3]", "result": "-0.675 (inactive)"}]}, {"compound": "CC(=Nc1ccccc1N)c1c(C)cc(=O)n(O)c1O", "values": [{"measurement": "remaining activity", "setting": "[1]", "result": "117% (inactive)"}, {"measurement": "fold change", "setting": "[2]; [4]", "result": "1.16 (inactive)"}, {"measurement": "fold change", "setting": "[2]; [5]", "result": 0.955}, {"measurement": "cell count", "setting": "[2]; [6]", "result": 3450}, {"measurement": "cell count", "setting": "[2]; [7]", "result": 2970}, {"measurement": "z-score", "setting": "[3]", "result": "-0.105 (inactive)"}]}, {"compound": "CCCCC1CCC(c2nc(-c3ccncc3)no2)CC1", "note": "(centres undefined)", "values": [{"measurement": "remaining activity", "setting": "[1]", "result": "122% (inactive)"}, {"measurement": "fold change", "setting": "[2]; [4]", "result": "0.974 (inactive) and 0.949 (inactive)"}, {"measurement": "fold change", "setting": "[2]; [5]", "result": "0.608 and 1.14"}, {"measurement": "cell count", "setting": "[2]; [6]", "result": "5260 and 8140"}, {"measurement": "cell count", "setting": "[2]; [7]", "result": "5400 and 8570"}, {"measurement": "z-score", "setting": "[3]", "result": "-0.62 (inactive)"}]}, {"compound": "CN1CCN(CCc2ccc(Cl)c(Cl)c2)CC1", "values": [{"measurement": "remaining activity", "setting": "[1]", "result": "124% (inactive)"}, {"measurement": "fold change", "setting": "[2]; [4]", "result": "1.04 (inactive)"}, {"measurement": "fold change", "setting": "[2]; [5]", "result": 1.01}, {"measurement": "cell count", "setting": "[2]; [6]", "result": 7800}, {"measurement": "cell count", "setting": "[2]; [7]", "result": 7520}, {"measurement": "z-score", "setting": "[3]", "result": "-0.73 (inactive)"}]}, {"compound": "N[C@@H](Cn1ccc(=O)n(Cc2ccccc2C(=O)O)c1=O)C(=O)O", "values": [{"measurement": "remaining activity", "setting": "[1]", "result": "102% (inactive)"}, {"measurement": "fold change", "setting": "[2]; [4]", "result": "0.972 (inactive)"}, {"measurement": "fold change", "setting": "[2]; [5]", "result": 1.26}, {"measurement": "cell count", "setting": "[2]; [6]", "result": 8660}, {"measurement": "cell count", "setting": "[2]; [7]", "result": 8900}, {"measurement": "z-score", "setting": "[3]", "result": "0.025 (inactive)"}]}, {"compound": "CC(=O)N(OCc1ccccc1)[C@@H]1c2cc(C#N)ccc2OC(C)(C)[C@H]1O", "values": [{"measurement": "remaining activity", "setting": "[1]", "result": "105% (inactive)"}, {"measurement": "fold change", "setting": "[2]; [4]", "result": "0.887 (inactive)"}, {"measurement": "fold change", "setting": "[2]; [5]", "result": 0.973}, {"measurement": "cell count", "setting": "[2]; [6]", "result": 8320}, {"measurement": "cell count", "setting": "[2]; [7]", "result": 9380}, {"measurement": "z-score", "setting": "[3]", "result": "0.705 (inactive)"}]}, {"compound": "Nc1nc(-c2ccc(Cl)c(Cl)c2)c(-c2ccncc2)s1", "values": [{"measurement": "remaining activity", "setting": "[1]", "result": "110% (inactive)"}, {"measurement": "fold change", "setting": "[2]; [4]", "result": "0.959 (inactive)"}, {"measurement": "fold change", "setting": "[2]; [5]", "result": 1.23}, {"measurement": "cell count", "setting": "[2]; [6]", "result": 8510}, {"measurement": "cell count", "setting": "[2]; [7]", "result": 8870}, {"measurement": "z-score", "setting": "[3]", "result": "1.59 (inactive)"}]}, {"compound": "c1ccc2sc(N3CCN(Cc4ccc5c(c4)OCO5)CC3)nc2c1", "values": [{"measurement": "remaining activity", "setting": "[1]", "result": "98.7% (inactive)"}, {"measurement": "fold change", "setting": "[2]; [4]", "result": "0.958 (inactive)"}, {"measurement": "fold change", "setting": "[2]; [5]", "result": 0.859}, {"measurement": "cell count", "setting": "[2]; [6]", "result": 9100}, {"measurement": "cell count", "setting": "[2]; [7]", "result": 9500}, {"measurement": "z-score", "setting": "[3]", "result": "-0.155 (inactive)"}]}, {"compound": "O/N=C/c1ccc(-c2ccc(O)c(F)c2)c(Cl)c1O", "values": [{"measurement": "remaining activity", "setting": "[1]", "result": "117% (inactive)"}, {"measurement": "fold change", "setting": "[2]; [4]", "result": "0.891 (inactive)"}, {"measurement": "fold change", "setting": "[2]; [5]", "result": 1.26}, {"measurement": "cell count", "setting": "[2]; [6]", "result": 7880}, {"measurement": "cell count", "setting": "[2]; [7]", "result": 8840}, {"measurement": "z-score", "setting": "[3]", "result": "-0.63 (inactive)"}]}, {"compound": "Ic1cc(-c2ccccc2)ncn1", "values": [{"measurement": "remaining activity", "setting": "[1]", "result": "120% (inactive)"}, {"measurement": "fold change", "setting": "[2]; [4]", "result": "0.965 (inactive)"}, {"measurement": "fold change", "setting": "[2]; [5]", "result": 1.73}, {"measurement": "cell count", "setting": "[2]; [6]", "result": 8200}, {"measurement": "cell count", "setting": "[2]; [7]", "result": 8500}, {"measurement": "z-score", "setting": "[3]", "result": "0.11 (inactive)"}]}, {"compound": "O=C(c1ccc(F)cc1)C1CCN(CCCCc2ccccc2)CC1", "values": [{"measurement": "remaining activity", "setting": "[1]", "result": "113% (inactive)"}, {"measurement": "fold change", "setting": "[2]; [4]", "result": "0.877 (inactive)"}, {"measurement": "fold change", "setting": "[2]; [5]", "result": 1.29}, {"measurement": "cell count", "setting": "[2]; [6]", "result": 8620}, {"measurement": "cell count", "setting": "[2]; [7]", "result": 9830}, {"measurement": "z-score", "setting": "[3]", "result": "-0.88 (inactive)"}]}]}
